An excerpt weighted towards active compounds, which were near 5.6% of everything screened.
Six1-Eya2 inh: Six1/Eya2 interaction inhibition. AlphaScreen GST-Six1/His-Eya2 binding, biochemical; stronger effect = lower value. activity change, % (no concentration beside the values). hit rate 0.56% among 360,000. AID 651725; in the data active = activity change below about -65%; inconclusive = mostly about -30% to -63%
Target sequence (O00167 whole entry, looked up): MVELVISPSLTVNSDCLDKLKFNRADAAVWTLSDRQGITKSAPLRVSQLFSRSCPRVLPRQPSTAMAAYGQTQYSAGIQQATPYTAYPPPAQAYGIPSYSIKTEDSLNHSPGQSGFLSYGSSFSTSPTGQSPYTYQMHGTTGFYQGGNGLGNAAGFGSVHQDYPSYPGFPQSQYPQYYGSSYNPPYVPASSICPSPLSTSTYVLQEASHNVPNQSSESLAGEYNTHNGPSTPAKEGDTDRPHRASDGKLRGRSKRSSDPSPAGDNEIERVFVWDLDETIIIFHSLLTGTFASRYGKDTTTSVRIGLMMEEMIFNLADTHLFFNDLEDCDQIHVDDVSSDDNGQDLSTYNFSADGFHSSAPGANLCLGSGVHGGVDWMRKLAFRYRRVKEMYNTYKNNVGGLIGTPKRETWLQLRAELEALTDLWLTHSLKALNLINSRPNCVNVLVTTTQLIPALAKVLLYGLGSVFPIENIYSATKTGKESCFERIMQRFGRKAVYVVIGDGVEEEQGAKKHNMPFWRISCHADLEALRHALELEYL
Target sequence (Q15475 whole entry, looked up): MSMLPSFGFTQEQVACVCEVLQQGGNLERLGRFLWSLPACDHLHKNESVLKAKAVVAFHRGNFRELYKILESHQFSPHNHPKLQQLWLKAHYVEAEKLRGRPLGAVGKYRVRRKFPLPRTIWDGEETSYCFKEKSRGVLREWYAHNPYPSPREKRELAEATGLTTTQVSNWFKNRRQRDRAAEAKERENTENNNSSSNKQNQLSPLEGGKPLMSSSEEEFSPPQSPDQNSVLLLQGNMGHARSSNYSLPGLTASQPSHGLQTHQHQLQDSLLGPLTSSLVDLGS
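GST-Six1 + His-Eya2 (5X stock: 250/500 nM); Tris pH 8.0, 300 mM NaCl, 0.05% BSA, 0.02% Tween 20; GSH donor/Ni acceptor beads; 1 h 37 °C dark; AlphaScreen readout.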
PKM2 activator: activators of human pyruvate kinase M2 | purified PKM2, Kinase-Glo ATP luminescence, activation; response scale: 0% is enzyme alone, no compound | Potency, µM (doses to about 57.5 µM), for inactives: at the top dose activation, most hits filed as activators | hit rate 0.34% among 260,000; note: potency is the fitted concentration of half-maximal effect; nearly all actives have a fitted effect of over 55% in size
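ATP formation by purified human PK-M2, quantified via coupled luciferase luminescence after 1 h at room temperature with 0.1 mM ADP and 0.5 mM PEP final.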
Gal4-VP16 FLuc: inhibits Gal4-VP16 luciferase reporter, ROR gamma counter-screen. hit rate 3.5% among 310,000. Drosophila S2 Gal4-VP16 UAS-luciferase, luminescence, 20 h. Potency, µM (titrated, usually from 53.6 µM), without a hit: top-dose activity, negative = inhibition, actives largely listed as inhibitors;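 note: Gal4-VP16 expression switched on by copper sulfate through the metallothionein promoter; potency is the fitted concentration of half-maximal effect; nearly all actives have a fitted effect of over 50% in size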
CtBP-E1A inh: inhibitors of CtBP/E1A interaction; hit rate 0.49% among 340,000; AlphaScreen GST-E1A/His-CtBP binding, 1536-well; stronger effect = lower value; AID 651724; activity change, % (concentration not given with the values); in the data active = activity change below about -65%; inconclusive = mostly about -30% to -63%
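Homogeneous bead-based format: GST-tagged E1A captured on glutathione donor beads, His-tagged CtBP on nickel acceptor beads; compounds precede bead addition by 2 h at 37 °C.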
RORgamma inh: inhibitors of mouse ROR gamma transcriptional activity; P51450; Drosophila S2 Gal4-RORgamma UAS-luciferase reporter, 20 h; Potency, µM (top dose mostly 53.6 µM), for the others: top-dose activity change, negative = inhibition, most hits filed as inhibitors; hit rate 5.4% among 310,000; AID 2551; note: potency is the fitted concentration of half-maximal effect; nearly all actives have a fitted effect of over 60% in size
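Stably transfected Drosophila Schneider cells are the test system, with ROR gamma fused to Gal4 and luciferase under UAS control; luminescence is read after 20 hr of 700 uM copper sulfate induction at ambient temperature.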
* = called active by the depositor; ? = inconclusive; · = not tested or not shown; [ ] = dose if it differs, or a comment. Unless noted, calls come from the whole dose curve; as a rule, active = well fitted curve in the direction sought with a large enough effect; inconclusive = small, poorly fitted or top-dose-only effect, or another doubt; inactive = no such curve, though single readings can be large; an effect the other way counts as inactive or inconclusive. % is set by controls: 0 for no effect and ±100 for the full control effect.

SMILES	Six1-Eya2 inh	PKM2 activator	Gal4-VP16 FLuc	CtBP-E1A inh	RORgamma inh
Cc1cc(C(=O)NNC(=O)c2c(-c3c(Cl)cccc3Cl)noc2C)no1	0.1	3.7%	0.2%	-0.6	-27.7%
O=C(Nc1ccc(Cl)c(Cl)c1)c1cccc(S(=O)(=O)NCc2cccnc2)c1	?	-1.2%	?	1.0	?
O=C(N/N=C/c1ccccn1)c1ccc2nc[nH]c2c1	?	0.3%	-12.3%	?	-7.3%
O=[N+]([O-])c1ccc(N/N=C\c2cccn2-c2ccccc2)nc1	?	2.8%	?	?	2.51µM*
CCOc1cc2[nH]c(=S)n(CCC(=O)NC3CCCCC3)c(=O)c2cc1OCC	10.7	·	·	-17.1	·
COc1ccccc1CNc1ncnc2ccc(-c3ccccc3OC)cc12	·	·	22.4µM*	·	?
Cc1ccnc(SCc2cn3c(C)cc(C)nc3n2)n1	-7.8	0.0%	-2.6%	1.2	18.8%
COc1ccc(OC)c(Cc2nnc(CCC(=O)NC3C4CC5CC(C4)CC3C5)o2)c1 (stereo unspecified)	2.8	-12.0%	-6.2%	2.0	30.7%
C/C(CC(=O)C(F)(F)F)=N\NC(=O)/C(C#N)=C/N(C)C	-0.5	-1.2%	?	-15.5	8.91µM*
CN(C)S(=O)(=O)c1cccc(NC(=S)NC2CCCCC2)c1	2.3	-4.4%	12.0%	0.2	-39.7%
CCNc1sc(C(=O)c2cccs2)c(N)c1-c1nc2ccccc2s1	-14.5	?	7.94µM*	-10.0	?
CCN(CC)CCCn1c(=S)[nH]c2ccccc2c1=O	-5.2	17.0%	-2.6%	-0.3	?
O=[N+]([O-])c1ccc(C2=NN(c3ccccc3)C(c3ccco3)C2)cc1 (stereo unspecified)	0.0	1.6%	24.6%	3.4	20.5%
C=C(C)CNC(=S)N/N=C(\C)c1ccc(-n2ccnc2)cc1	-19.1	4.1%	7.94µM*	-5.0	6.31µM*
COc1cccc(-c2csc(N3CCN(C(=O)Nc4ccc(Cl)cc4)CC3)n2)c1	-0.5	8.7%	1.0%	·	7.5%
COc1ccc(/C=C/C(=O)C2(O)CCCCC2)cc1OC	5.6	-0.8%	7.0%	5.7	-38.2%
O=C(O)C1Nc2c(cccc2C(F)(F)F)C2C=CCC12 (stereo unspecified)	·	·	3.1%	·	6.2%
Cc1cccc2cc(-c3nc4ccc(C(=O)O)cc4[nH]3)c(=O)oc12	-2.0	·	5.01µM*	-5.9	2.82µM*
Cc1ccc(C(=O)NNC(=O)CNc2cccc(Cl)c2)cc1	-1.8	1.0%	4.5%	9.4	7.2%
COc1ccc(NC(=O)c2cc(S(=O)(=O)Nc3ccc(OC)cc3)cs2)cc1	-4.4	-3.2%	11.2µM*	·	1.4%
COc1cc2c(cc1NC(=O)CN(C)Cc1nc3ccccc3c(=O)[nH]1)oc1ccccc12	-1.7	-3.3%	11.2µM*	-9.2	4.47µM*
COc1cccc(/C=N/NC(=O)c2cc3cc([N+](=O)[O-])ccc3s2)c1O	?	-0.7%	2.51µM*	?	1.41µM*
Cc1ccc(C(=O)N/N=C\c2ccccc2[N+](=O)[O-])cn1	0.5	-12.2%	?	7.9	10µM*
COC(=O)c1ccccc1NC(=O)CN1CCC(n2nnc3cc(C(F)(F)F)ccc32)CC1	1.6	7.9%	-3.2%	4.9	-14.3%
O=C(OC1CCCCC1=O)c1cc(Cl)ccc1[N+](=O)[O-] (stereo unspecified)	-1.0	-34.7%	-1.2%	0.0	-0.5%
SMILES	Six1-Eya2 inh	PKM2 activator	Gal4-VP16 FLuc	CtBP-E1A inh	RORgamma inh
NC1(C(=O)O)CSSC1	-88.0*	·	·	-0.2	·
COc1ccc(C(=O)N2CCC(n3c(C)nc4cc(F)ccc43)CC2)cc1OC	2.3	?	7.1%	8.4	0.4%
Cn1c(CCNC(=O)c2ccco2)nc2cc(NC(=O)c3ccco3)ccc21	3.2	-6.7%	-7.2%	5.1	1.3%
O=[N+]([O-])c1cccc(/C=N/n2c(C3CCCCC3)n[nH]c2=S)c1	-9.1	3.8%	4.47µM*	-13.1	3.98µM*
Cc1cc(C(=O)c2ccc(Cl)cc2)c(NC(=O)CCl)s1	1.7	-8.5%	?	-4.4	10µM*
CCNc1nc(SCC(=O)OC)nc(N(C)C)n1	8.8	·	11.4%	-10.7	-6.8%
CC(C)(C)NC(=S)NC1CC1	4.0	-3.3%	?	7.8	12.6µM*
CCN(CC)C(=O)[C@H]1CC(CC(=O)NCCCOC)C(=O)N2CCc3c([nH]c4ccccc34)[C@]12C (stereo partly specified)	9.2	·	·	-4.8	·
COc1ccc(NC(=O)/C(C#N)=C\c2ccc(-c3cc(C(=O)O)ccc3C)o2)cc1	?	6.3%	7.1%	?	10.3%
CC(SC(C)C(=O)NN=Cc1c[nH]c2ccccc12)C(=O)NN=Cc1c[nH]c2ccccc12 (stereo unspecified)	-14.7	·	·	-6.3	·
Fc1ccccc1/C=N/Nc1ncnc2ccccc12	-9.3	1.2%	4.47µM*	-4.6	2.82µM*
C/C(=N\NC(=O)CNC(=O)c1cccnc1)c1cccc(O)c1	-8.8	·	-4.0%	·	32.3%
CC(=O)NCCNc1ccnc(-c2ccccc2C(F)(F)F)n1	·	·	-1.3%	·	1.0%
O=C(NCc1ccc2c3c(cccc13)C(=O)N2)c1cccs1	-8.2	3.3%	9.5%	-29.7	-0.5%
Nc1nc2cc(Cl)ccc2cc1C(=O)NCCCc1ccccc1	0.6	·	·	3.4	·
FC(F)(F)c1cccc(-c2ccc(/C=N/Nc3nncc(-c4ccccc4)n3)o2)c1	4.4	-0.3%	-1.3%	·	-4.6%
CC(C)(C)c1ccc(/C=C/C(=O)N2CCc3ccccc3C2)cc1	1.8	6.0%	1µM*	5.1	?
CCN1C(=O)/C(=C2/Sc3ccccc3N2CC)S/C1=N\c1ncn[nH]1	-12.7	2.2%	5.01µM*	1.6	11.2µM*
CCCCN(Cc1ccccc1)C(=O)C1CCC(=O)N(CCc2ccccn2)C1 (stereo unspecified)	12.3	-2.1%	-5.6%	5.9	-13.5%
O=C(NC(=S)NNC(=O)c1cnccn1)c1ccc(Cl)cc1	-91.8*	4.0%	-4.5%	-95.4*	14.1%
O=C(O)CCC(=O)c1cccc2ccccc12	1.5	-23.9%	0.1%	0.2	-32.5%
COc1cccc(N2CCN(C(=S)Nc3ccccc3OC)CC2)c1	-10.9	-1.6%	5.8%	3.8	-15.1%
COCCn1c(=S)[nH]c2cc(C(=O)N(CCO)Cc3ccccc3)ccc2c1=O	-0.5	·	?	3.7	11.2µM*
COc1cccc(C(=O)NC(=S)Nc2ccc(N3CCCC3)cc2)c1	-67.7*	0.4%	8.91µM*	?	2µM*
CN(Cc1ccc(OC(F)F)cc1)C(=O)c1cccc(S(=O)(=O)N2CCN(Cc3ccccc3)CC2)c1	-10.9	·	·	-5.4	·
Cc1ccc(C)c(N2C(=N)S/C(=C\c3ccc(-c4ccccc4C(=O)O)o3)C2=O)c1	-72.3*	2.1%	-0.2%	?	18.3%
COc1ccc(-c2cc(C(=O)N3CCCC3)no2)cc1	-2.7	-14.4%	10µM*	-15.9	3.98µM*
